Measured values reported in PubChem BioAssay.
Values joined by “and” are separate entries in the source; they are usually repeats but may differ in a detail not shown here. Equal entries are not always repeated. Active and inactive are the calls of the source. Cut-off read from the data, not from the text of the source, unless noted: active = parasite load remaining mostly below about 12% (no sharp cut-off); inactive = mostly above about 10%.

Experiments:
[1] = P. berghei load reduction in hepatocytes – cell-based, HepG2, luciferase luminescence, HepG2 viability, primary screen (AID 624349);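 note: 100% = mean of DMSO negative control wells on the same plate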; conditions: P. berghei liver stage in HepG2, luciferase luminescence, concentration not given here; parasite load remaining: stronger effect = lower value; viability: measured here: HepG2 viability without parasites
[2] = Wnt pathway potentiators raising nuclear beta-catenin – imaging, WNT3A-conditioned medium, mouse C2C12, NPC library, primary screen (AID 1117326; in the data active = nuclear beta-catenin stimulation mostly above about 4.2%, no sharp cut-off; inactive = mostly below about 10%; note: reference of the scale not given here); conditions: stronger effect = higher value
[3] = stimulators of insulin release from INS-1E, primary screen, cell-based, 5 mM glucose, NPC library (AID 1117329;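 active = compound raises insulin release from rat beta cells at 5 mM glucose, no numeric limit stated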; note: reference of the scale not given here); conditions: rat INS-1E insulin secretion, at 10 µM, stronger effect = higher value
[4] = growth inhibition of GSK3B-pretreated HCT116 cells – cell-based, CellTiter-Glo, 0.2 to 20 µM (AID 1117336;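 active = compounds lowering colon cancer cell viability after pretreatment blocking the GSK3B kinase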); conditions: HCT116 viability after GSK3B inhibitor, at 20 µM, stronger effect = higher value
[5] = inhibition of endothelial tube formation, primary screen, imaging, VEGF stimulated, CD31 staining, tube area, NPC library (AID 1117340;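 active = compound that reduces growth-factor-driven endothelial tube area in a mixed cell culture, no cutoff stated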); conditions: VEGF-stimulated ADSC/ECFC co-culture, at 10 µM, stronger effect = higher value
[6] = GLP1 release stimulators, primary, NCI-H716, NPC library (AID 1117341;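 active = compound raises GLP1 secretion from the human gut endocrine cells, with no numeric limit stated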; note: reference of the scale not given here); conditions: NCI-H716 cells, at 10 µM, stronger effect = higher value
[7] = HCT116 colon cancer cell growth inhibition, primary screen, CellTiter-Glo luminescence, NPC library (AID 1117342;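 active = compounds that lower survival of HCT116 colon cancer cells in the luminescence readout, no numeric limit stated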); conditions: at 20 µM (top of the series)
[8] = reduced SW480 viability measured with CellTiter-Glo, NPC library, primary (AID 1117343;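 active = compounds that lower viability of the colon cancer cells in the luminescence readout, with no numeric limit stated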); conditions: CellTiter-Glo luminescence; at 20 µM (top of the series)
[9] = NPC library primary testing for decreased DLD-1 cell viability via CellTiter-Glo (AID 1117346;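 active = compounds that lower survival of DLD-1 colon cancer cells in the luminescence readout, no cutoff given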); conditions: DLD-1 viability, CellTiter-Glo luminescence; at 20 µM (top of the series)
[10] = molecular target: 6-phosphogluconate dehydrogenase, decarboxylating (Homo sapiens) (UniProt P52209); test: inhibition of human phosphogluconate dehydrogenase – biochemical, recombinant enzyme, NADPH absorbance, primary screen (AID 1159550;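 active = at least 20% inhibition of 6-phosphogluconate dehydrogenase activity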); conditions: recombinant 6PGD, NADPH absorbance 341 nm; at 10 µM; stronger effect = higher value
Chain of 6-phosphogluconate dehydrogenase, decarboxylating (Homo sapiens) (P52209 whole entry, looked up): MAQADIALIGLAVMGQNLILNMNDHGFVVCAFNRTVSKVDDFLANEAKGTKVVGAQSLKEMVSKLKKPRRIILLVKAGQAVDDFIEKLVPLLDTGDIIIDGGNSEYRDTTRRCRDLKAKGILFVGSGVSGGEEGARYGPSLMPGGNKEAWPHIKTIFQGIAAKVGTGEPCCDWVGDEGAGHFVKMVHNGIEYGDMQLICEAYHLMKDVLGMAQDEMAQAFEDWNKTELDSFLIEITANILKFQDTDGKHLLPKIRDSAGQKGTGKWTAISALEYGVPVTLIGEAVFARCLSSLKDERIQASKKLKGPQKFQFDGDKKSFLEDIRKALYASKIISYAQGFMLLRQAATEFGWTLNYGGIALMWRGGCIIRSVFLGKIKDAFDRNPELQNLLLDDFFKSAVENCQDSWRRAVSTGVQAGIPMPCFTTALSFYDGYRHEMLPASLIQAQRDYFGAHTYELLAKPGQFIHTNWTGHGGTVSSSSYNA

Row | SMILES | parasite load remaining [1] | viability [1] | nuclear beta-catenin stimulation ([2]; at 10 µM) | nuclear beta-catenin stimulation ([2]; stimulation, at 2 µM) [%] | insulin secretion stimulation [3] | viability decrease [4] | tube area decrease [5] | GLP1 secretion stimulation [6] | inhibition of viability [7] | viability decrease (inhibition) [8] | viability decrease (inhibition) [9] | inhibition [10]
1 | OC(CCN1CCCCC1)(c1ccccc1)c1ccccc1 | 89.9% (inactive) and 126% (inactive) | 98.8% and 84.6% | 0.4% (inactive) | 2.1 | 60.4% (active) | 12.2% (inactive) | 1.5% (inactive) | 3.3% (inactive) | 23.9% (inactive) | 27% (inactive) | 2.1% (inactive) | 12.5% (inactive)
2 | C[N+]12CCC(CC1)C(OC(=O)C(O)(c1ccccc1)c1ccccc1)C2 (stereo unspecified) | 89.9% (inactive) and 72% (inactive) and 63.2% (inactive) | 98.6% and 73% and 99.2% | 1.4% (inactive) | 1.9 | -0.3% (inactive) | -30.2% (inactive) | 0.5% (inactive) | -3.1% (inactive) | 10.6% (inactive) | 22.9% (inactive) | -13.7% (inactive) | 11.7% (inactive)
3 | CCn1cc(C(=O)O)c(=O)c2cnc(N3CCCC3)nc21 | 91.2% (inactive) and 141% (inactive) | 104% and 72% | -0.4% (inactive) | 1.2 | -0.4% (inactive) | -29.5% (inactive) | 1.8% (inactive) | 1.2% (inactive) | 0% (inactive) | 11.2% (inactive) | -1.2% (inactive) | 5.15% (inactive)
4 | O=c1oc2cc(O)ccc2s1 | 62.7% (inactive) | 88.6% | -2.6% (inactive) | 0.6 | 2.9% (inactive) | -9.5% (inactive) | 11.8% (inactive) | -4.3% (inactive) | -4.7% (inactive) | 3.7% (active) | 10.2% (inactive) | 11.7% (inactive)
5 | O=C(O)CCCCC1CCSS1 (stereo unspecified) | 165% (inactive) | 96.8% | 0% (inactive) | -0.2 | -1.9% (inactive) | 3.2% (inactive) | 10.9% (inactive) | 0.5% (inactive) | 14.7% (inactive) | 29.9% (inactive) | -0.7% (inactive) | 14.8% (inactive)
6 | NC[C@H]1O[C@H](O[C@H]2[C@H](O)[C@@H](O[C@H]3O[C@H](CO)[C@@H](O)[C@H](N)[C@H]3O)[C@H](N)C[C@@H]2N)[C@H](N)[C@@H](O)[C@@H]1O | 95.5% (inactive) and 56.4% (inactive) | 69.4% and 85.5% | 0.8% (inactive) | -1.6 | -0.7% (inactive) | -7.8% (inactive) | -8.4% (inactive) | 1.5% (inactive) | 9.9% (inactive) | 6.5% (inactive) | -1.7% (inactive) | 5.79% (inactive)
7 | Oc1c(I)cc(I)c2cccnc12 | 92.2% (inactive) and 20.2% (inactive) | 77.1% and 92.8% | 0.7% (inactive) | 1 | 0.55% (inactive) | 102% (active) | 108% (active) | -3.1% (inactive) | 89.9% (active) | 147% (active) | 96.2% (active) | -4.02% (inactive)
8 | O=C(O)CCNC(=O)c1ccccc1 | 140% (inactive) | 88.4% | 3.5% (inactive) | 0.2 | -1% (inactive) | 6.3% (inactive) | -2% (inactive) | -0.3% (inactive) | -7.2% (inactive) | -1.3% (inactive) | 6.4% (inactive) | 2.23% (inactive)
9 | Cc1c(C(N)=O)cc([N+](=O)[O-])cc1[N+](=O)[O-] | 143% (inactive) | 90.9% | -0.3% (inactive) | -0.9 | -3.2% (inactive) | 13.7% (inactive) | -5.4% (inactive) | 2.8% (inactive) | -20% (inactive) | 34% (inactive) | 19.3% (inactive) | -17.5% (inactive)
10 | CCN(CC)CCOC(=O)C(c1ccccc1)C1CCCCC1 (stereo unspecified) | 67.5% (inactive) and 28.1% (inactive) | 92.4% and 69.7% | 5% (inactive) | 0.5 | 18.2% (inactive) | -99.4% (inactive) | 14.5% (inactive) | 2.9% (inactive) | 25% (inactive) | 36.2% (inactive) | 48.4% (inactive) | 9.92% (inactive)
11 | CC[N+](C)(C)Cc1ccccc1Br | 80.1% (inactive) | 101% | -0.9% (inactive) | 0.3 | 2.5% (inactive) | -18.7% (inactive) | 10% (inactive) | -3% (inactive) | 27.2% (inactive) | -1.6% (active) | 10.8% (inactive) | -1.68% (inactive)
12 | Cc1c(NC(=O)c2cccnc2)c(=O)n(-c2ccccc2)n1C | 43.9% (inactive) and 167% (inactive) and 109% (inactive) | 47% and 88.9% and 92.6% | -1.7% (inactive) | 1.7 | -1% (inactive) | -14.1% (inactive) | 7.1% (inactive) | -0.1% (inactive) | -4.77% (inactive) | 18.1% (inactive) | -19.7% (inactive) | -15.8% (inactive)
13 | O=c1ccc2ccccc2o1 | 71% (inactive) | 94.5% | -0.2% (inactive) | -0.6 | -1.8% (inactive) | 3.65% (inactive) | -29.2% (inactive) | 2.9% (inactive) | 12.6% (inactive) | 19.6% (inactive) | 6% (inactive) | -18.6% (inactive)
14 | Nc1ccc(S(=O)(=O)Nc2ccc(Cl)nn2)cc1 | 128% (inactive) and 127% (inactive) and 54.3% (inactive) | 105% and 69.3% and 92.4% | 3.3% (inactive) | 4.5 | 1% (inactive) | 6.1% (inactive) | 12.6% (inactive) | -1.5% (inactive) | -6.17% (inactive) | 15.5% (inactive) | 0.7% (inactive) | 10.1% (inactive)
15 | CC(NCCC(c1ccccc1)c1ccccc1)c1ccccc1 (stereo unspecified) | -2.42% (inactive) and 196% (inactive) and 56% (inactive) | 7.6% and 63.1% and 81.9% | 27.6% (inactive) | -0.2 | 4.5% (inactive) | 99.5% (active) | 15.4% (inactive) | -2.1% (inactive) | 99.3% (active) | 102% (active) | 89% (active) | 4.5% (inactive)
16 | COc1cc(NS(=O)(=O)c2ccc(N)cc2)ncn1 | 84.2% (inactive) and 61.4% (inactive) and 48% (inactive) | 97.9% and 64.7% and 90.8% | 3% (inactive) | 3.5 | 4.3% (inactive) | 16.8% (inactive) | 1.4% (inactive) | -4.1% (inactive) | 3.43% (inactive) | -10.6% (inactive) | 3.8% (inactive) | -1.56% (inactive)
17 | CC(=O)NO | 102% (inactive) and 55.8% (inactive) | 71.8% and 93.7% | 0% (inactive) | 0.9 | 5.1% (inactive) | 30.9% (inactive) | 11.1% (inactive) | 10.8% (active) | 10.6% (inactive) | 69.2% (active) | 56% (active) | -9.51% (inactive)
18 | CN1CCC(=C2c3ccccc3Sc3ccccc32)CC1 | 16.9% (inactive) and 99.5% (inactive) and 91.2% (inactive) | 43.6% and 70.3% and 91.9% | -0.1% (inactive) | 1.3 | 28.8% (active) | 77.2% (active) | 51.9% (active) | -3.3% (inactive) | 36.4% (inactive) | 80.2% (active) | 23.6% (inactive) | 13.2% (inactive)
19 | O=C(O)c1cc(O)c(O)c(O)c1 | 50.3% (inactive) | 100% | 1% (inactive) | -0.2 | -0.6% (inactive) | 44.8% (inactive) | -2.4% (inactive) | 5.1% (inactive) | 1.3% (inactive) | 36.1% (inactive) | 39.5% (inactive) | 3.08% (inactive)
20 | S=P(N1CC1)(N1CC1)N1CC1 | 137% (inactive) and 49.2% (inactive) | 91% and 141% | -0.7% (inactive) | -0.3 | 1.3% (inactive) | 16.4% (inactive) | 35.1% (inactive) | -2.2% (inactive) | 22.3% (inactive) | 33.3% (inactive) | 18.9% (inactive) | -6.76% (inactive)
21 | CC(=O)N(O)CCCCCNC(=O)CCC(=O)N(O)CCCCCNC(=O)CCC(=O)N(O)CCCCCN | 87.4% (inactive) and 82.1% (inactive) and 111% (inactive) | 104% and 70.2% and 87.4% | -0.3% (inactive) | -1.8 | 1.8% (inactive) | 56.1% (active) | 83% (active) | -3.6% (inactive) | 75.7% (active) | 21% (inactive) | 31.5% (inactive) | -4.7% (inactive)
22 | Cc1onc(-c2ccccc2)c1C(=O)N[C@@H]1C(=O)N2[C@@H]1SC(C)(C)[C@@H]2C(=O)O | 27.2% (inactive) | 72.5% | -2.3% (inactive) | 0.5 | 6.3% (inactive) | 0.4% (inactive) | -1.6% (inactive) | -3.6% (inactive) | 5.3% (inactive) | -4.9% (inactive) | -3.8% (inactive) | 8.76% (inactive)
23 | COC(=O)Nc1nc2ccc(S(=O)c3ccccc3)cc2[nH]1 (stereo unspecified) | 162% (inactive) and 87.1% (inactive) and 49.8% (inactive) | 85.8% and 93.1% and 68.5% | 57.7% (active) | 58.1 | -2.4% (inactive) | 93.5% (active) | 110% (active) | 8% (inactive) | 92.2% (active) | 96% (active) | 88% (active) | 17.4% (inactive)
